system: Vero E6 infected with SARS-CoV-2; experiment: morphology score (similarity to uninfected cells); higher = more like uninfected cells; details: 24 h

Structure (SMILES) | morphology score
CCOc1ccccc1-n1c(C(C)N2CCN(C(=O)COc3ccc(Cl)cc3)CC2)nc2ccccc2c1=O (stereo not given) [erastin] (0.833333 µM) | -0.0506
O.O=[Si]=O.O=[Si]=O.O=[Si]=O.O=[Si]=O.[O]=[Mg].[O]=[Mg].[O]=[Mg] (10 µM) | 0.0643
Cc1cc(F)c(Nc2ncnc3cc(OCc4ccccc4)ccc23)cc1O (10 µM) | 0.0561
C/C(=C\c1ccc(C(=O)O)cc1)c1ccc2c(c1)C(C)(C)CCC2(C)C (10 µM) | -0.0726
CCCn1c(=O)[nH]c(=O)c2nc[nH]c21 [enprofylline] (10 µM) | 0.188
CC(=O)N(c1onc(C)c1C)S(=O)(=O)c1ccc(N)cc1 [sulfisoxazole-acetyl] (10 µM) | 0.179
CCC(c1ccccc1)c1c(O)c2ccccc2oc1=O (stereo not given) [phenprocoumon] (10 µM) | 0.0901
CN(C)c1ccc2nc3ccc(=[N+](C)C)cc-3sc2c1 [methylene-blue] (0.833333 µM) | 0.152
CC(C)(C)NCC(O)c1cc(Cl)c(N)c(Cl)c1 (stereo not given) [clenbuterol] (10 µM) | -0.0972
Oc1ncnc2[nH]ncc12 [allopurinol] (10 µM) | -0.0914
CN(C)C(=N)NCCC[C@H](N)C(=O)O [asymmetrical-dimethylarginine] (10 µM) | 0.217
CCn1nc(C(=O)O)c(=O)c2cc3c(cc21)OCO3 [cinoxacin] (10 µM) | -0.0392
Cn1cc(C(F)(F)F)nc1-c1ccc(OCC(O)CNCCOc2ccc(O)c(C(N)=O)c2)cc1 (stereo not given) (10 µM) | -0.123
CC1CS(=O)(=O)CCN1/N=C/c1ccc([N+](=O)[O-])o1 (stereo not given) [nifurtimox] (10 µM) | 0.0407
N=C(N)c1ccc(/C=C/c2ccc(C(=N)N)cc2O)cc1 [hydroxystilbamidine] (10 µM) | 0.115
CC[C@H]1CN2CC[C@H]1C[C@@H]2[C@@H](O)c1ccnc2ccc(OC)cc12 [hydroquinidine] (10 µM) | 0.301
Cn1nnnc1SCC1=C(C(=O)O)N2C(=O)[C@@H](NC(=O)[C@H](OC=O)c3ccccc3)[C@H]2SC1 [cefamandole-nafate] (10 µM) | 0.0598
CS(=O)(=O)OC[C@H](O)[C@@H](O)COS(C)(=O)=O [treosulfan] (10 µM) | -0.204
CCOC(=O)N[C@@H]1CC[C@@H]2[C@@H](C1)C[C@H]1C(=O)O[C@H](C)[C@H]1[C@H]2/C=C/c1ccc(-c2cccc(F)c2)cn1 [vorapaxar] (10 µM) | 0.209
O=[N+]([O-])c1ccc2c(c1)S(=O)(=O)C=C2 [stattic] (0.833333 µM) | 0.148

Structure (SMILES) | morphology score
Cc1c(C(=O)N2CCOc3ccc(-c4ccc(N)nc4)cc3C2)ccc(S(C)(=O)=O)c1F (0.833333 µM) | -0.0918
CCN(CC)CCOc1ccc(/C(=C(\Cl)c2ccccc2)c2ccccc2)cc1 [clomifene] (0.833333 µM) | 0.172
O=C(O)CCCCN(CCc1ccccc1OCc1ccc(CCc2ccccc2)cc1)Cc1ccc(C(=O)O)cc1 [cinaciguat] (10 µM) | -0.0659
Cc1c(O)c(=O)n(-c2ccccc2)n1C [4-hydroxy-phenazone] (10 µM) | -0.0731
Cn1c(=O)c2c(ncn2CCO)n(C)c1=O [etofylline] (10 µM) | 0.0956
CCOCCn1c(C2CCN(CCc3ccc(C(C)(C)C(=O)O)cc3)CC2)nc2ccccc21 [bilastine] (10 µM) | 0.144
C/C(=C(\CCOP(=O)(O)O)SC(=O)c1ccccc1)N(C=O)Cc1cnc(C)nc1N [benfotiamine] (10 µM) | -0.0264
CC[C@@H](C(N)=O)N1CCCC1=O [levetiracetam] (10 µM) | 0.0141
CC(=O)[C@H]1CC[C@H]2[C@@H]3CC[C@H]4C[C@](C)(O)CC[C@]4(C)[C@H]3CC[C@]12C [ganaxolone] (10 µM) | -0.0442
NC1=NCC2c3ccccc3Cc3ccccc3N12 (stereo not given) [epinastine] (10 µM) | 0.0427
COCCCC/C(=N\OCCN)c1ccc(C(F)(F)F)cc1 [fluvoxamine] (10 µM) | 0.0586
Cc1ncc(NC(=O)c2ccc(CN3CCN(C)CC3)c(C(F)(F)F)c2)cc1Nc1nccc(-c2cccnc2)n1 [flumatinib] (10 µM) | 0.306
CC#CCC(C)[C@H](O)/C=C/[C@@H]1[C@H]2C/C(=C/CCCC(=O)O)C[C@H]2C[C@H]1O (stereo not given in full) [iloprost] (10 µM) | 0.0115
CCn1nc(C2CCN(C(=O)CCO)CC2)nc1-c1cnc(N)c(-c2nnc(C(C)(C)C)o2)n1 (0.833333 µM) | 0.199
O=C(Nc1ccc(N2CCC(C(=O)N3CCOCC3)CC2)cc1)c1cnc(Oc2ccccc2)nc1 (10 µM) | -0.02
CC#CC(=O)N1CC[C@@H](n2c(=O)n(-c3ccc(Oc4ccccc4)cc3)c3c(N)ncnc32)C1 (0.833333 µM) | -0.0591
O=C1NC(=O)c2cc(Nc3ccccc3)c(Nc3ccccc3)cc21 (10 µM) | 0.39
O=C(O)CN1C(=O)c2cccc3cccc(c23)C1=O [alrestatin] (10 µM) | 0.0519
FC(F)OC(F)(F)C(F)Cl (stereo not given) [enflurane] (10 µM) | 0.188
CC(=O)N1CCC(NC(=O)c2ccc(F)cc2)CC1 (10 µM) | 0.0529

Reference: the supplement of paper PMC13380429
